# Reference: PMC7862700, “An all-to-all approach to the identification of sequence-specific readers for epigenetic DNA modifications on cytosine”
# Assays:
# Experiment in all cases: DAPPL (digital affinity profiling via proximity ligation, sequencing); 10 mM Tris-HCl pH 7.5, 50 mM NaCl, 1 mM DTT, 4% glycerol, room temperature, 30 min; GST-TFs on glutathione beads, 16-mer random dsDNA library, 0.1% formaldehyde crosslink after washing; high values mean tight binding
# FLI1 = biological target: T1, FLI1 (Homo sapiens, UniProt Q01543 1-452); conditions: protein: recombinant; tags: N-terminal GST; dsDNA, one strand shown
# T1 sequence: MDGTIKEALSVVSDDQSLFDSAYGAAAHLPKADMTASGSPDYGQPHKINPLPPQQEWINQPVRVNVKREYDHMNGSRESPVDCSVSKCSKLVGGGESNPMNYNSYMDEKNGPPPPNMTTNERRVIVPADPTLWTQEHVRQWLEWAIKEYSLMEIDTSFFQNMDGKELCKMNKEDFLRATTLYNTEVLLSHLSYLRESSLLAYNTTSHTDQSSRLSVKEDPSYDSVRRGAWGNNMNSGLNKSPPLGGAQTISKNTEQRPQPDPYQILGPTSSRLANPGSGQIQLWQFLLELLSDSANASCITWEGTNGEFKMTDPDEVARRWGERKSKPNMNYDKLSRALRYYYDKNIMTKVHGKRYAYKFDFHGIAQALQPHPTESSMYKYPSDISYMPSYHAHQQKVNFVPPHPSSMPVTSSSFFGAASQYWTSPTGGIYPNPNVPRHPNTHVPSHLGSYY
# Summary of the method: (§1)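 Beads coated with glutathione captured GST-fused human transcription factors that had been expressed in yeast, and the factors were then given DNA barcodes and pooled with a tag-only sample. The pools were incubated with 200 nmole of a random double-stranded 16-mer DNA library in Tris/NaCl/DTT/glycerol buffer for 30 min at room temperature, washed, crosslinked with 0.1% formaldehyde and proximity-ligated with BsaI/T4 ligase at 37 °C for 1 h. PCR amplification and Illumina NextSeq500 sequencing came last. Binding signal is each hexamer's read frequency for a factor divided by its frequency for the tag-only sample.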
# ELK1 = biological target: T2, ELK1 (Homo sapiens, UniProt P19419 1-428); conditions: protein: recombinant; tags: N-terminal GST; dsDNA, one strand shown
# T2 sequence: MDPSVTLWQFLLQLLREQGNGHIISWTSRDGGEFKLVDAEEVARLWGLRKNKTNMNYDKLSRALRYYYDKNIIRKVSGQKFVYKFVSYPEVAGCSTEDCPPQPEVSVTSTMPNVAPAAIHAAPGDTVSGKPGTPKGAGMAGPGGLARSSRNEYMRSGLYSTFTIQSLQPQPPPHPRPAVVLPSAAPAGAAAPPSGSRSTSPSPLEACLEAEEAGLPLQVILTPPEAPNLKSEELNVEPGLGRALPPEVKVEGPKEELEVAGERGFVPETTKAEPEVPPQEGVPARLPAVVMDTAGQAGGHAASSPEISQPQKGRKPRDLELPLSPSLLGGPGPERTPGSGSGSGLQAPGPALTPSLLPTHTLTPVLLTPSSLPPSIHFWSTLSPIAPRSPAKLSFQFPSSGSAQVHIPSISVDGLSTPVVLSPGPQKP
# Summary of the method: as §1
# GABPA = biological target: T3, GABPA (Homo sapiens, UniProt Q06546 1-454); conditions: protein: recombinant; tags: N-terminal GST; dsDNA, one strand shown
# T3 sequence: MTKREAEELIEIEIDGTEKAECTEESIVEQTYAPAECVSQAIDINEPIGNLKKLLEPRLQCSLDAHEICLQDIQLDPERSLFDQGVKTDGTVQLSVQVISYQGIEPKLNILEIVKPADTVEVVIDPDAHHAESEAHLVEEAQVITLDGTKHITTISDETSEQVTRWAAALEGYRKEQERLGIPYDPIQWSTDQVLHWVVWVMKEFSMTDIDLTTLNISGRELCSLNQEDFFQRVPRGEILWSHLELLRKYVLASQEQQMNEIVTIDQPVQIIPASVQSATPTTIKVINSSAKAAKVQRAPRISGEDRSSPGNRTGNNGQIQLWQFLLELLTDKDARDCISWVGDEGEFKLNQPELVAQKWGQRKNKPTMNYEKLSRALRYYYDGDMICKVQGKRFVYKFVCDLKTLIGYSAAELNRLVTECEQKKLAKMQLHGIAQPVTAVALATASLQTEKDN
# Summary of the method: as §1
# ERG = biological target: T4, ERG (Homo sapiens, UniProt P11308 1-479); conditions: protein: recombinant; tags: N-terminal GST; dsDNA, one strand shown
# T4 sequence: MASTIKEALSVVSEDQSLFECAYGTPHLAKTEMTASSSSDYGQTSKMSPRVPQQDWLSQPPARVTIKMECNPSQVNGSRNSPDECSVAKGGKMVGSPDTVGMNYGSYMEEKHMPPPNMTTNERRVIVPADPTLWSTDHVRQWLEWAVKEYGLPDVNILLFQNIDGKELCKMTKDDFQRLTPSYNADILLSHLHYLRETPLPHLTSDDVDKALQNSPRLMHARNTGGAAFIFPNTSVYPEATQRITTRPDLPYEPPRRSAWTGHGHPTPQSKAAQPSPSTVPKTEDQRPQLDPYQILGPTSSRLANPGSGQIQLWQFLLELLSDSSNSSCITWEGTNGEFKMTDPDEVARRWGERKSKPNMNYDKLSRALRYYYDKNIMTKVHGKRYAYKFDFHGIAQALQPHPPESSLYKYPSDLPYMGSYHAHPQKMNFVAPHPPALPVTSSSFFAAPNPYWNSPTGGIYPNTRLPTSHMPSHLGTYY
# Summary of the method: as §1
# ELF1 = ELF1 (Homo sapiens, UniProt P32519 1-619); conditions: protein: recombinant; tags: N-terminal GST; dsDNA, one strand shown
# ELF1, sequence (P32519 whole entry): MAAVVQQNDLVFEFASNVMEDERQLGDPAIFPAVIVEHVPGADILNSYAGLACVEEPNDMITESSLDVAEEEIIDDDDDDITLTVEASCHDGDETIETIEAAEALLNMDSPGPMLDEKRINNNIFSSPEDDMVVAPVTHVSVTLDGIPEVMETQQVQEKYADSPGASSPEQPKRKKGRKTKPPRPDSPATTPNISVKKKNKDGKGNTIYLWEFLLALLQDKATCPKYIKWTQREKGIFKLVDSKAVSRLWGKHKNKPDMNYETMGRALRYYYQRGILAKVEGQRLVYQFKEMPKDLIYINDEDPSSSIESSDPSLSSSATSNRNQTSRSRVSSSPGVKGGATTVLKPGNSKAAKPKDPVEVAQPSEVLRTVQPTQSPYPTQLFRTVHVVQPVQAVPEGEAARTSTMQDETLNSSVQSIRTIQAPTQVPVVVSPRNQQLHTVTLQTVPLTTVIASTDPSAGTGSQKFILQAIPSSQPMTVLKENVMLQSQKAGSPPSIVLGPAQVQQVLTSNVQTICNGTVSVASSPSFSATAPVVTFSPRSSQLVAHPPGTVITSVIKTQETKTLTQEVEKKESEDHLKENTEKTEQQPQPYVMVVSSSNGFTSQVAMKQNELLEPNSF
# Summary of the method: as §1
# EHF = biological target: T5, EHF (Homo sapiens, UniProt Q9NZC4 1-300); conditions: protein: recombinant; tags: N-terminal GST; dsDNA, one strand shown
# T5 sequence: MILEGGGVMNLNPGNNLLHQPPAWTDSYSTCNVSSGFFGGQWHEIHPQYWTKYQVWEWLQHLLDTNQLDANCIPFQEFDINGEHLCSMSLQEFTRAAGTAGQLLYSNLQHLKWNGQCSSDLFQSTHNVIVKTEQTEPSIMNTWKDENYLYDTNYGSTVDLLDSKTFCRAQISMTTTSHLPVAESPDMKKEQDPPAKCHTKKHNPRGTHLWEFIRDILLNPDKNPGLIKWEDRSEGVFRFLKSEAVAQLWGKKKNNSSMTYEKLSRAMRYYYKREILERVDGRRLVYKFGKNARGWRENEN
# Summary of the method: as §1
# SPI1 = SPI1 (Homo sapiens, UniProt P17947 1-270); conditions: protein: recombinant; tags: N-terminal GST; dsDNA, one strand shown
# Summary of the method: as §1
# SPIB = SPIB (Homo sapiens, UniProt Q01892 1-262); conditions: protein: recombinant; tags: N-terminal GST; dsDNA, one strand shown
# SPIB, sequence (Q01892 whole entry): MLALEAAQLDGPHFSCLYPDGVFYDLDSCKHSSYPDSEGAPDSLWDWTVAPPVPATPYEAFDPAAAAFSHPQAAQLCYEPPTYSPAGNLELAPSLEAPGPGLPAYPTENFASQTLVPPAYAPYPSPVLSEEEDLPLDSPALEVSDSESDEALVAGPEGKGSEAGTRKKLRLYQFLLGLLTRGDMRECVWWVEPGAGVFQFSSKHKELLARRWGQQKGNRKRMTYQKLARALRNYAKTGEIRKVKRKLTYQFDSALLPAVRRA
# Summary of the method: as §1
# ELK3 = biological target: T6, ELK3 (Homo sapiens, UniProt P41970 1-407); conditions: protein: recombinant; tags: N-terminal GST; dsDNA, one strand shown
# T6 sequence: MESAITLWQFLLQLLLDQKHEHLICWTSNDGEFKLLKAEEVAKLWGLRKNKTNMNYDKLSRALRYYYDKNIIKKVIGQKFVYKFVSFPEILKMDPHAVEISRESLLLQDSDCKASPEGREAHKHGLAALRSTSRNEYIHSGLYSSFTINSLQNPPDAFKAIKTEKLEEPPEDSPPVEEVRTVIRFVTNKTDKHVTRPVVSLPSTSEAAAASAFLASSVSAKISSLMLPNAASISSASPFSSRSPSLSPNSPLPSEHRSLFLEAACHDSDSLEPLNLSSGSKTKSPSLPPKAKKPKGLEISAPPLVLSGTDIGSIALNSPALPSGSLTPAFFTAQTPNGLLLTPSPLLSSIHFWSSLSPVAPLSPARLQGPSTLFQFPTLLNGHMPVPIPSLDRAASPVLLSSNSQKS
# Summary of the method: as §1
# FEV = biological target: T7, FEV (Homo sapiens, UniProt Q99581 1-238); conditions: protein: recombinant; tags: N-terminal GST; dsDNA, one strand shown
# T7 sequence: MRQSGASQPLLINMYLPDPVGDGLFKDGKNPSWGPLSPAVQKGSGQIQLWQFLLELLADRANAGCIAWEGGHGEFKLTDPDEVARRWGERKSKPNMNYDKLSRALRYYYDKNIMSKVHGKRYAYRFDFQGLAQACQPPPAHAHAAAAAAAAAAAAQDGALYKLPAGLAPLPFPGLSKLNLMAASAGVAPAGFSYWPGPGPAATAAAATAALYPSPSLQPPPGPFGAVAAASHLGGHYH
# Summary of the method: as §1
# ETV5 = ETV5 (Homo sapiens, UniProt P41161 1-510); conditions: protein: recombinant; tags: N-terminal GST; dsDNA, one strand shown
# ETV5, sequence (P41161 whole entry): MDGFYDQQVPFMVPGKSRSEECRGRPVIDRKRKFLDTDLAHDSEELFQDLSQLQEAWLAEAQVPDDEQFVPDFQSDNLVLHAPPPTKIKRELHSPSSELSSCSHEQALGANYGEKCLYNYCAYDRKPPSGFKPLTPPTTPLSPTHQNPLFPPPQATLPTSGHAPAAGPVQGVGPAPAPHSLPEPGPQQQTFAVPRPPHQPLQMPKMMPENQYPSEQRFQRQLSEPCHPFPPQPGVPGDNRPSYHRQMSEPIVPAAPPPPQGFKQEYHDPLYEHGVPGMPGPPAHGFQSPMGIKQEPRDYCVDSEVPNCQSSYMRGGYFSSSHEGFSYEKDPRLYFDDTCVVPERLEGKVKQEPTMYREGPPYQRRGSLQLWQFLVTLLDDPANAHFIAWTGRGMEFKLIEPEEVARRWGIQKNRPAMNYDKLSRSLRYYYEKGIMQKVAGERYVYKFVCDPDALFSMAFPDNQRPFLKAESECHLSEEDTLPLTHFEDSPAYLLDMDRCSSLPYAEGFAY
# Summary of the method: as §1
# HSF1 = HSF1 (Homo sapiens, UniProt Q00613 1-529); conditions: protein: recombinant; tags: N-terminal GST; chain copies: 3; dsDNA, one strand shown
# HSF1, sequence (Q00613 whole entry): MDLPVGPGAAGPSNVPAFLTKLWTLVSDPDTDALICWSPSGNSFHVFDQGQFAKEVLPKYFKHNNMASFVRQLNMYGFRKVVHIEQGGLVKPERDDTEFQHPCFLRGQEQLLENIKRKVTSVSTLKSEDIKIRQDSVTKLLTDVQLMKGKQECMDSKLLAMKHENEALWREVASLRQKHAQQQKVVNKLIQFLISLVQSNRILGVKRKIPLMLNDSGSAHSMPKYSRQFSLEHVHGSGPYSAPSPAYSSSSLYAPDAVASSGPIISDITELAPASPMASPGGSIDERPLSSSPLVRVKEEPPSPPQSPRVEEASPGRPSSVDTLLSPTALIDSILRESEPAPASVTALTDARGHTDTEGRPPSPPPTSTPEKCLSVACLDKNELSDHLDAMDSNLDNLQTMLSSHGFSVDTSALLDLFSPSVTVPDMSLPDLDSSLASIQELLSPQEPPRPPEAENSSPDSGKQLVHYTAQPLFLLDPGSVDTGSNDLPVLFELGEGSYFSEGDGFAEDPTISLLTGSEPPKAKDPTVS
# Summary of the method: as §1
# SPIC = biological target: T8, SPIC (Homo sapiens, UniProt Q8N5J4 1-248); conditions: protein: recombinant; tags: N-terminal GST; dsDNA, one strand shown
# T8 sequence: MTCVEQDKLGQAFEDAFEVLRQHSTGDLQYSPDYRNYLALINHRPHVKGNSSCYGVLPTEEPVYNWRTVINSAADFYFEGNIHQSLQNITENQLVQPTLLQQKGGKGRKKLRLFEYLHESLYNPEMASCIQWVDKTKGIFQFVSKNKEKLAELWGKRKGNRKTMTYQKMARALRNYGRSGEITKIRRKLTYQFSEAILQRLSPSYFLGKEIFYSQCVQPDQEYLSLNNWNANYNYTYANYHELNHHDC
# Summary of the method: as §1
# ELF4 = ELF4 (Homo sapiens, UniProt Q99607 1-663); conditions: protein: recombinant; tags: N-terminal GST; dsDNA, one strand shown
# ELF4, sequence (Q99607 whole entry): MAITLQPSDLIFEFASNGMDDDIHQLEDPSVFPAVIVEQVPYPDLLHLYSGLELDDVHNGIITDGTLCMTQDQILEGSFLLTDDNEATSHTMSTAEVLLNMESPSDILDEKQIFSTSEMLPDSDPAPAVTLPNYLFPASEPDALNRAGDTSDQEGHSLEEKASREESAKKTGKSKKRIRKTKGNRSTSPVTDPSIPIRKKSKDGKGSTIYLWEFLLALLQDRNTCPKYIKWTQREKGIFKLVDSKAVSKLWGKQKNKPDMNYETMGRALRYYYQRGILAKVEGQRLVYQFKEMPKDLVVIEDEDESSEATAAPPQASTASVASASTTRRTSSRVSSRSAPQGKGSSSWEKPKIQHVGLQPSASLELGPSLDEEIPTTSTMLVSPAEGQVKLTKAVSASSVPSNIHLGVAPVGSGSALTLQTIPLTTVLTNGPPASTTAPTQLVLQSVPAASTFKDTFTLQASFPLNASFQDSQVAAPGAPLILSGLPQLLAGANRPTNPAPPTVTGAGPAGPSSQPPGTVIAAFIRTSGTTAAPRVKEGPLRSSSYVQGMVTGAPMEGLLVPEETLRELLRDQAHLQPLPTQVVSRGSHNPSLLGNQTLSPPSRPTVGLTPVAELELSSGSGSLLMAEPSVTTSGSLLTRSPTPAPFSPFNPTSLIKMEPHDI
# Summary of the method: as §1
# ELK4 = biological target: T9, ELK4 (Homo sapiens, UniProt P28324-2 1-405); conditions: protein: recombinant; tags: N-terminal GST; dsDNA, one strand shown
# T9 sequence: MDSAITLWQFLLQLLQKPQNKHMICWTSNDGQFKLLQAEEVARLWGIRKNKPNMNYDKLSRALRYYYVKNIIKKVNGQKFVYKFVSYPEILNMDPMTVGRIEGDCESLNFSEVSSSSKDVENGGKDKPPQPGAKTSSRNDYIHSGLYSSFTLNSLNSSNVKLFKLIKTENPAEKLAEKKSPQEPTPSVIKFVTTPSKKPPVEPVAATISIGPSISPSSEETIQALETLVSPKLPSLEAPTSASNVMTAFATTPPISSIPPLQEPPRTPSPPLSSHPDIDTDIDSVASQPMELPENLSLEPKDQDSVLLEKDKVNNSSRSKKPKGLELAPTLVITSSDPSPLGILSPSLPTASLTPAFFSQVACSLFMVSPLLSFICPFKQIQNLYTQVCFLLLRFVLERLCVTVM
# Summary of the method: as §1
# ETV2 = biological target: T10, ETV2 (Homo sapiens, UniProt O00321 1-342); conditions: protein: recombinant; tags: N-terminal GST; dsDNA, one strand shown
# T10 sequence: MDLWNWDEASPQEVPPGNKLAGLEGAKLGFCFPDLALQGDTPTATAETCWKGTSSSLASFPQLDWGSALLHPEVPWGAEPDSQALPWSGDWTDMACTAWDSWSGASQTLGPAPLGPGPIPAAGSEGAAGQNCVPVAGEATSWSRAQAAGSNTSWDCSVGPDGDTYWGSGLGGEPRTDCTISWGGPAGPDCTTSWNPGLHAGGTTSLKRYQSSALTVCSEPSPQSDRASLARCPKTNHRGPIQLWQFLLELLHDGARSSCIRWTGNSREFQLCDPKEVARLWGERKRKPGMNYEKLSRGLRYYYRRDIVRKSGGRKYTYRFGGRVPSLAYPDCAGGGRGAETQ
# Summary of the method: as §1
# ELF3 = biological target: T11, ELF3 (Homo sapiens, UniProt P78545 1-371); conditions: protein: recombinant; tags: N-terminal GST; dsDNA, one strand shown
# T11 sequence: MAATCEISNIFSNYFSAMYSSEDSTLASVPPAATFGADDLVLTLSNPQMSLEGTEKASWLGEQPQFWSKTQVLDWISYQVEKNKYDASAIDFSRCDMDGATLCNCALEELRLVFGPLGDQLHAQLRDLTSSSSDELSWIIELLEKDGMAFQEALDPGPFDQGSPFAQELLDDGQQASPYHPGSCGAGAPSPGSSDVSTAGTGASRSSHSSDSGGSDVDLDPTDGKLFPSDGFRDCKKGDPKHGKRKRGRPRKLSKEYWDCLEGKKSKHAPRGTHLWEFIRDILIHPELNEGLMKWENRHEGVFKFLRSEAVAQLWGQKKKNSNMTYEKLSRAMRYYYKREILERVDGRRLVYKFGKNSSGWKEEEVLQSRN
# Summary of the method: as §1
# CRX = CRX (Homo sapiens, UniProt O43186 1-299); conditions: protein: recombinant; tags: N-terminal GST; dsDNA, one strand shown
# CRX, sequence (O43186 whole entry): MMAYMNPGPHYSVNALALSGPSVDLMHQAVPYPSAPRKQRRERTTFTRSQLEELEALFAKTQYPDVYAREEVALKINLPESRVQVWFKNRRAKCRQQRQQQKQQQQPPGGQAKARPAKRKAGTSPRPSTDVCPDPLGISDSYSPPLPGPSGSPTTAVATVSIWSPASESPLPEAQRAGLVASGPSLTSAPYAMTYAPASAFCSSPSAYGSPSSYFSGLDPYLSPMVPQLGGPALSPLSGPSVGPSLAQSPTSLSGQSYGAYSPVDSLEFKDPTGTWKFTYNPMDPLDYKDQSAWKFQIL
# Summary of the method: as §1
# ETV1 = ETV1 (Homo sapiens, UniProt P50549 1-477); conditions: protein: recombinant; tags: N-terminal GST; dsDNA, one strand shown
# ETV1, sequence (P50549 whole entry): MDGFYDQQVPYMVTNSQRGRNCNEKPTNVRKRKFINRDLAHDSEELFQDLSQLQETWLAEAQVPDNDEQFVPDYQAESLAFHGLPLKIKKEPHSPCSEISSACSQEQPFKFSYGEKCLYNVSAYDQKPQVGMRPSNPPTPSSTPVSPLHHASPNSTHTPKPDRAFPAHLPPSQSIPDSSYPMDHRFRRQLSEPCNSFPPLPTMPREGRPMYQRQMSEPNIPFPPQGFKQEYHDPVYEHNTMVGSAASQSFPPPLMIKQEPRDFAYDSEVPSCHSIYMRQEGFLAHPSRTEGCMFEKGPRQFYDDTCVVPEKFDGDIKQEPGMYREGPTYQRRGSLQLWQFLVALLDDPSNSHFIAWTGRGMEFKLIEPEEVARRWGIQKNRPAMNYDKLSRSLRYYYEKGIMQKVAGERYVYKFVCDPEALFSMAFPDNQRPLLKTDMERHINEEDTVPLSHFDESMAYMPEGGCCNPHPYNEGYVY
# Summary of the method: as §1
sequence,measurement,setting,value
TTGTTT,binding signal,FLI1,"1.46 fold enrichment (6-mer frequency, TF over GST control)"
same,binding signal,ELK1,"1.45 fold enrichment (6-mer frequency, TF over GST control)"
same,binding signal,GABPA,"1.36 fold enrichment (6-mer frequency, TF over GST control)"
same,binding signal,ERG,"1.6 fold enrichment (6-mer frequency, TF over GST control)"
same,binding signal,ELF1,"1.37 fold enrichment (6-mer frequency, TF over GST control)"
same,binding signal,EHF,"1.51 fold enrichment (6-mer frequency, TF over GST control)"
same,binding signal,SPI1,"1.28 fold enrichment (6-mer frequency, TF over GST control)"
same,binding signal,SPIB,"1.52 fold enrichment (6-mer frequency, TF over GST control)"
same,binding signal,ELK3,"1.49 fold enrichment (6-mer frequency, TF over GST control)"
same,binding signal,FEV,"1.45 fold enrichment (6-mer frequency, TF over GST control)"
same,binding signal,ETV5,"1.53 fold enrichment (6-mer frequency, TF over GST control)"
same,binding signal,HSF1,"1.24 fold enrichment (6-mer frequency, TF over GST control)"
same,binding signal,SPIC,"1.08 fold enrichment (6-mer frequency, TF over GST control)"
same,binding signal,ELF4,"1.44 fold enrichment (6-mer frequency, TF over GST control)"
same,binding signal,ELK4,"1.61 fold enrichment (6-mer frequency, TF over GST control)"
same,binding signal,ETV2,"1.32 fold enrichment (6-mer frequency, TF over GST control)"
same,binding signal,ELF3,"1.61 fold enrichment (6-mer frequency, TF over GST control)"
same,binding signal,CRX,"1.45 fold enrichment (6-mer frequency, TF over GST control)"
same,binding signal,ETV1,"1.38 fold enrichment (6-mer frequency, TF over GST control)"
